# Assay results from PubChem BioAssay (NCI).
# Compounds without any hit were thinned out: in the full panel of roughly 83,000, 20% have a hit.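 Note: values are percent growth. 100 is the growth of untreated cells, values between 100 and 0 indicate rising inhibition; between -100 and 0 indicates cell death.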 Unmarked numbers belong to inactive results. Active and inactive are the calls of the source. How the source made its calls: active means growth percent below 10; inactive means the rest.
# Tested on: MDA-MB-435 melanoma
# Experiment: NCI-60 one-dose screen, 48 h (100 = growth as untreated, 0 = no growth, -100 = all killed)
# Details: 10 µM unless noted
row,SMILES,growth
1,COc1ccc(-c2cn(-c3cccc(C(=O)/C=C/c4ccc(O)c(OC)c4)c3)c(=O)[nH]2)cc1,20.5%
2,Cc1ccccc1N1C(c2ccccc2)=NNC12C=CC(=O)c1c(O)cccc12 (configuration not stated),-89.5% (active)
3,COc1cc(Nc2ccnc3ccc(Br)cc23)cc(OC)c1OC,-41.5% (active)
4,CN1CCN(Cc2ccc(NC(=O)c3cncc(C#Cc4ccc(N)nc4)c3)cc2C(F)(F)F)CC1,9.96% (active)
5,COc1ccc(Sc2[nH]c(C=O)c3ccccc23)cc1,-0.922% (active)
6,COCCOCCOCc1n(Cc2ccc3ccccc3n2)c2ccccc2[n+]1Cc1ccc2ccccc2c1,-21.9% (active)
7,COc1ccc(C2C3CCc4ccccc4C3=NN2C(=O)c2cc(OC)c(OC)c(OC)c2)cc1O (configuration not stated),96.2%
8,O=c1[nH]cnc2nc[nH]c12,93.5%
9,CC(=O)O[C@H]1[C@H](CC#CC#CC[C@@H]2C[C@]3(C)[C@H]4CC=C5[C@H]6[C@@H](C)[C@H](C)CC[C@]6(C(=O)NCCN(CCN)CCN)CC[C@@]5(C)[C@]4(C)CC[C@H]3C(C)(C)[C@H]2OC(C)=O)C[C@]2(C)[C@H]3CC=C4[C@H]5[C@@H](C)[C@H](C)CC[C@]5(C(=O)NCCN(CCN)CCN)CC[C@@]4(C)[C@]3(C)CC[C@H]2C1(C)C,64.7%
10,Fc1ccc2nc(-c3ccc(-c4noc(-c5ccc(Cl)cc5)n4)cc3)[nH]c2c1,105%
11,CCNS(=O)(=O)c1ccc(C)cc1,111%
12,OC(c1cc(-c2ccc(C(F)(F)F)cc2)nc(-c2ccc(C(F)(F)F)cc2)c1)C1CCCCN1 (configuration not stated),-58.3% (active)
